Inconclusive results are not listed. Some of the results follow. Activity calls are given as the source filed them. Unless noted, the call rests on the fitted dose curve; in most records, active means well fitted curve in the direction sought with a large enough effect; inconclusive means small, poorly fitted or top-dose-only effect, or another doubt; inactive means no such curve, though single readings can be large; an effect the other way counts as inactive or inconclusive.
Columns and labels:
[1] = target: Tumor susceptibility gene 101 protein (Homo sapiens) (UniProt Q99816); experiment: qHTS Assay for Iinhibitors of HIV-1 Budding by Blocking the Interaction of PTAP/TSG101: Hit Validation (AID 651600); further: nearly all actives have a fitted effect of over 70% in size; further: potency means the concentration at half of the fitted maximal effect
Outline: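 Displacement of a FITC-labeled PTAP-motif peptide (50 nM) from the Tsg101 binding domain (10 uM) was monitored by fluorescence polarization after a 20 min room-temperature incubation.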

[2] = target: Rap guanine nucleotide exchange factor 3 (Homo sapiens) (UniProt O95398); experiment: Confirmatory qHTS for antagonist of cAMP-regulated guanine nucleotide exchange factor 3 (EPAC1) (AID 1645880); conditions: EPAC1 Rap1B-BODIPY-GDP exchange, fluorescence; activity, negative = inhibition: at 115 µM (top of the series); further: nearly all actives have a fitted effect of over 55% in size; further: potency means the concentration at half of the fitted maximal effect;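 on activity, negative = inhibition: plate controls were DMSO only for no effect and full effect of the ATA control for full effect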
Outline: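 Nucleotide exchange uses 100 nM EPAC1, 250 nM RAP1B-BODIPY-GDP and 50 uM GDP, with compounds in a concentration-titration series. After 5 min at room temperature, fluorescence (480 nm ex/540 nm em) is read every 5 min for 30 min. Data are normalized to control ATA and DMSO.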

[3] = target: Rap guanine nucleotide exchange factor 3 (Homo sapiens) (UniProt O95398); experiment: Confirmatory qHTS for agonist of cAMP-regulated guanine nucleotide exchange factor 3 (EPAC1) (AID 1645881); further: nearly all actives have a fitted effect of over 75% in size; further: potency means the concentration at half of the fitted maximal effect;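 on activation: EPAC1 catalysed release of BODIPY-GDP from Rap1B seen as fluorescence loss; 100% = effect of cAMP agonist control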
[4] = target: Rap guanine nucleotide exchange factor 4 (Homo sapiens) (UniProt Q8WZA2); experiment: Confirmatory qHTS for agonist of cAMP-regulated guanine nucleotide exchange factor 4 (EPAC2) (AID 1645884);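 further: nucleotide exchange releases bodipy-GDP from Rap1 and this lowers its fluorescence; nearly all actives have a fitted effect of over 65% in size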; further: potency means the concentration at half of the fitted maximal effect
[5] = target: Rap guanine nucleotide exchange factor 4 (Homo sapiens) (UniProt Q8WZA2); experiment: Confirmatory qHTS for antagonist of cAMP-regulated guanine nucleotide exchange factor 4 (EPAC2) (AID 1645885); further: nearly all actives have a fitted effect of over 25% in size; further: potency means the concentration at half of the fitted maximal effect
[6] = target: Rap guanine nucleotide exchange factor 3 (Homo sapiens) (UniProt O95398); experiment: Counterscreen qHTS for antagonist of cAMP-regulated guanine nucleotide exchange factor 3 (EPAC1) (AID 1645888);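 further: fluorescence loss as bound BODIPY-GDP is released from Rap1B; % of control where 0% means no effect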
Outline: (§1)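 Rap1B–BODIPY-GDP (250 nM) with 50 uM GDP; compounds pin-transferred to 9.74 nM–152 uM final (activator) or from 7.32 nM upwards (inhibitor). Fluorescence Ex/Em 480/540 nm read at 5 and 30 min, then after adding cAMP or buffer, at room temperature.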

[7] = target: Rap guanine nucleotide exchange factor 3 (Homo sapiens) (UniProt O95398); experiment: Counterscreen qHTS for agonist of cAMP-regulated guanine nucleotide exchange factor 3 (EPAC1) (AID 1645889); further: % of control where 0% means no effect; nearly all actives have a fitted effect of over 40% in size
Outline: as §1

[8] = target: Lethal(3)malignant brain tumor-like protein 1 (Homo sapiens) (UniProt Q9Y468); experiment: qHTS Assay for the Inhibitors of L3MBTL1: Hit Validation (AID 540279); conditions: L3MBTL1 methyl-lysine binding inhibition, biochemical qHTS; further: potency means the concentration at half of the fitted maximal effect; nearly all actives have a fitted effect of over 70% in size
Outline: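 L3MBTL1 (50 nM final) preformed 30 min with biotinylated H3(1-15)K9me1 peptide (75 nM), then compound 30 min at room temperature. Streptavidin donor and nickel chelate acceptor AlphaScreen beads (10 ug/mL each final) added for 30 min before read.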

[9] = target: DNA polymerase iota (Homo sapiens) (UniProt Q9UNA4); experiment: qHTS for Inhibitors of Polymerase Iota: Confirmatory Assay for Cherry-picked Compounds (AID 720496); conditions: Pol iota primer extension, TAMRA/BHQ fluorescence; further: potency means the concentration at half of the fitted maximal effect
Outline: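 Buffer-only wells, without enzyme, serve as negative control. Test wells hold 10 nM Pol iota preincubated 15 min with compound before 50 nM final fluorogenic DNA substrate is added; signal is read at 0 and 10 min.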

[10] = target: DNA polymerase kappa (Homo sapiens) (UniProt Q9UBT6); experiment: qHTS for Inhibitors of Polymerase Kappa: Confirmatory Assay for Cherry-picked Compounds (AID 720501); conditions: purified Pol-kappa, fluorescent strand-displacement substrate; further: potency means the concentration at half of the fitted maximal effect
Outline: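 10 nM human Pol-kappa was preincubated with compound 15 min at room temperature, then 50 nM (final) primer/template substrate with TAMRA-labeled reporter strand and BHQ-2-labeled template added. Fluorescence (Ex 525, Em 598 nm) read at 0 and 10 min.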

[11] = AP1 Signaling Pathway (AID 357; active means well fitted curve in either direction with a large enough effect, not every such curve was filed as active;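 further: ME-180 reporter cells stimulated with EGF at its EC50 level; on the % scale 0 is the no-effect control and ±100 the full control effect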); conditions: ME-180 AP-1-bla reporter, EGF-induced, beta-lactamase ratio, 5 h; at 7.69 µM (top of the series) unless noted
Outline: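 In this screen, ME-180 cells in Opti-MEM with 0.5% dialyzed FBS received EC50 EGF and compound titrations for 5 h. AP-1 reporter beta-lactamase was detected via CCF4 ratio, giving AC50 for positive and negative modulators.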

[12] = NFAT Signaling Pathway (AID 444; active means well fitted curve in either direction with a large enough effect, not every such curve was filed as active;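 further: carbachol stimulus at about its EC50 of 1 µM final; on the % scale 0 is the no-effect control and ±100 the full control effect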); conditions: Jurkat NFAT-bla M1, carbachol, beta-lactamase ratio, 5 h; at 7.69 µM (top of the series) unless noted
Outline: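 Jurkat cells with NFAT-driven β-lactamase reporter and co-expressed M1 receptor, stimulated with carbachol (final 1 uM, ~EC50), compound titration, 5 h at 37 °C. CCF4 loaded 1 h at RT; 460/530 nm ratio gave %activity and AC50.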

[13] = Stat Signaling Pathway (AID 446; active means well fitted curve in either direction with a large enough effect, not every such curve was filed as active;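 further: ME-180 cervical cancer cells given 40 pM IL-6 alongside compound; SIE-controlled beta-lactamase reporter measured as 460/530 nm FRET emission ratio; on the % scale 0 is the no-effect control and ±100 the full control effect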)
Outline: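 Screening format detects activators and inhibitors alike: ME-180 SIE-bla cells stimulated at 40 pM IL-6 for 5 hrs with compound, then dual-emission beta-lactamase read at 405 nm excitation.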

[14] = target: Glucocorticoid receptor (Homo sapiens) (UniProt P04150); experiment: GR-GFP Redistribution (AID 450;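 active means compounds whose dose series gives a full or clear partial fitted curve of increased nuclear translocation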; further: potency means the concentration at half of the fitted maximal effect); conditions: U2OS GR-GFP nuclear translocation, laser cytometry, 2 h
[15] = target: Glucocorticoid receptor (Homo sapiens) (UniProt P04150); experiment: GR-EFC Redistribution (AID 451; calls by dose curve; further: potency means the concentration at half of the fitted maximal effect); conditions: CHO-K1 GR-EFC translocation, beta-gal luminescence, 2 h
Outline: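 CHO-K1 cells expressing nuclear EA and GR-ED fragments of b-gal; compounds titrated up to 46 uM final, 2 h at 37 C. GR nuclear translocation read as complemented b-gal luminescence after 1 h RT detection.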

[16] = target: Mitogen-activated protein kinase 10 (Mus musculus) (UniProt Q61831); experiment: JNK3 AlphaScreen Assay (AID 530; active means well fitted curve in either direction with a large enough effect, not every such curve was filed as active;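 further: kinase came from lysate of stimulated human HepG2 cells; signal reports phosphorylation of biotinylated GST-cJun 1-79 at Ser73 with 10 µM ATP; on the % scale 0 is the no-effect control and ±100 the full control effect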)
Outline: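 Pre-activated (IL-1β/TNFα) JNK3 in HepG2 lysates phosphorylates biotin-GST-cJun(1-79), 10 uM ATP; anti-phospho-cJun(Ser73) AlphaScreen read at room temperature, pH 7.6 Tris buffer. Compounds pre-incubated 15 min as titrations.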

[17] = target: 3',5'-cyclic-AMP phosphodiesterase 4B (Homo sapiens) (UniProt Q07343); experiment: qHTS Assay for Inhibitors of PDE-IV (AID 607; active means well fitted activation curve with a large enough effect in the main read-out, with a control signal flat, not every such curve was filed as active; further: % of control where 0% means no effect)
Outline: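 The readout is membrane depolarisation from a cAMP-sensing CNG channel, detected with a potential dye at ex 535/em 590. Cells were HEK293-derived (endogenous PDE-IV) at 1000 cells/well, titrated up to 22.9 uM final.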

[18] = target: Tyrosyl-DNA phosphodiesterase 1 (Homo sapiens) (UniProt Q9NUW8); experiment: Confirmation Assay for Inhibitors of Tyrosyl-DNA Phosphodiesterase (TDP1) (AID 489007); conditions: recombinant human TDP1 enzymatic activity, dose-response; further: potency means the concentration at half of the fitted maximal effect; nearly all actives have a fitted effect of over 40% in size
Outline: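 Tdp1 1 nM + cpd, 15 min RT; add biotin/phosphotyrosine-FITC oligo 15 nM, 5 min RT; add AS donor/acceptor beads 10 ug/ml, 10 min RT; read AlphaScreen. No-enzyme wells = max signal.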

[19] = qHTS Assay for Identification of Small Molecule Agonists for Hypoxia Response Element Signaling Pathway (AID 914; active means well fitted activation curve with a large enough effect in the signal ratio, with a control signal flat, not every such curve was filed as active; the % refers to the signal ratio; further: potency means the concentration at half of the fitted maximal effect); conditions: ME-180 (cervical carcinoma) HRE-bla reporter, beta-lactamase ratio, CoCl2, 17 h; activation: active compounds read high
Outline: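 Read-out: CCF4 FRET ratio of 460nm to 530nm emission (excitation 405nm) after 2.5 hours at room temperature, taken from HRE-bla ME-180 cells that had been exposed to compound and EC50 CoCl2 for 17 hours.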

Chain of Tumor susceptibility gene 101 protein (Homo sapiens) (Q99816 whole entry, looked up, the tested form may be a part): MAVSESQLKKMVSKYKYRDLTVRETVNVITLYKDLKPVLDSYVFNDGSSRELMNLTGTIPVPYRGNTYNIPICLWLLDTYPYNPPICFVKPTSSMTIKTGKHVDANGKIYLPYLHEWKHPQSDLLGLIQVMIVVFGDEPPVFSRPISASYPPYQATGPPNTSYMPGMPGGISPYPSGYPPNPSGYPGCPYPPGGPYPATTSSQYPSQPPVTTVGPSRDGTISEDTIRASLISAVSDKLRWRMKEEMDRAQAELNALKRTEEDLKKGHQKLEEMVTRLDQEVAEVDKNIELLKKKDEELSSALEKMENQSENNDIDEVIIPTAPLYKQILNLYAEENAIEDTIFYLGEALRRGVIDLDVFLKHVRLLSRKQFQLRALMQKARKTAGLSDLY
Chain of Rap guanine nucleotide exchange factor 3 (Homo sapiens) (O95398 whole entry, looked up): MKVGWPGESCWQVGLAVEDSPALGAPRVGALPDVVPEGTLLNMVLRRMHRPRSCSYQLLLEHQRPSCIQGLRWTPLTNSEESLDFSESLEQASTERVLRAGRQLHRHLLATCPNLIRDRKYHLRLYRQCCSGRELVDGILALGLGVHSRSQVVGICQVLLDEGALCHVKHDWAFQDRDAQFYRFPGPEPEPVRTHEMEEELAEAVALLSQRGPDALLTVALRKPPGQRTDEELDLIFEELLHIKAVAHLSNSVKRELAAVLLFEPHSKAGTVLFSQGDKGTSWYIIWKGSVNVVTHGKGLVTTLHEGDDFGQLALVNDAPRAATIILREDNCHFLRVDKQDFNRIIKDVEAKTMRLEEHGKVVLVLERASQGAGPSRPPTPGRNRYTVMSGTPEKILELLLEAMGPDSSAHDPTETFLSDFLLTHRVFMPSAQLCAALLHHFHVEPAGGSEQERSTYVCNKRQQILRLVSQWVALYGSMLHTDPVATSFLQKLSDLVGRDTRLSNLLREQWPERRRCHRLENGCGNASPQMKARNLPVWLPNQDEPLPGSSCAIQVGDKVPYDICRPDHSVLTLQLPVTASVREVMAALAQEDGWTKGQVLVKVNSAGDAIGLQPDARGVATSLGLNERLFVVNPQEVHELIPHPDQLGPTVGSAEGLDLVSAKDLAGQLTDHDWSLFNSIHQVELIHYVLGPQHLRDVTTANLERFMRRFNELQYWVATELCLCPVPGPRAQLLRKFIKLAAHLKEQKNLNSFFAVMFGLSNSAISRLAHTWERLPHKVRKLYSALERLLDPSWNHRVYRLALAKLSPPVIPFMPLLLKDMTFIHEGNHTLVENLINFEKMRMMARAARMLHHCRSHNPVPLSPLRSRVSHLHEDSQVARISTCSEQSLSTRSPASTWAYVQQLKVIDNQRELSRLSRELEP
Chain of Rap guanine nucleotide exchange factor 4 (Homo sapiens) (Q8WZA2 whole entry, looked up): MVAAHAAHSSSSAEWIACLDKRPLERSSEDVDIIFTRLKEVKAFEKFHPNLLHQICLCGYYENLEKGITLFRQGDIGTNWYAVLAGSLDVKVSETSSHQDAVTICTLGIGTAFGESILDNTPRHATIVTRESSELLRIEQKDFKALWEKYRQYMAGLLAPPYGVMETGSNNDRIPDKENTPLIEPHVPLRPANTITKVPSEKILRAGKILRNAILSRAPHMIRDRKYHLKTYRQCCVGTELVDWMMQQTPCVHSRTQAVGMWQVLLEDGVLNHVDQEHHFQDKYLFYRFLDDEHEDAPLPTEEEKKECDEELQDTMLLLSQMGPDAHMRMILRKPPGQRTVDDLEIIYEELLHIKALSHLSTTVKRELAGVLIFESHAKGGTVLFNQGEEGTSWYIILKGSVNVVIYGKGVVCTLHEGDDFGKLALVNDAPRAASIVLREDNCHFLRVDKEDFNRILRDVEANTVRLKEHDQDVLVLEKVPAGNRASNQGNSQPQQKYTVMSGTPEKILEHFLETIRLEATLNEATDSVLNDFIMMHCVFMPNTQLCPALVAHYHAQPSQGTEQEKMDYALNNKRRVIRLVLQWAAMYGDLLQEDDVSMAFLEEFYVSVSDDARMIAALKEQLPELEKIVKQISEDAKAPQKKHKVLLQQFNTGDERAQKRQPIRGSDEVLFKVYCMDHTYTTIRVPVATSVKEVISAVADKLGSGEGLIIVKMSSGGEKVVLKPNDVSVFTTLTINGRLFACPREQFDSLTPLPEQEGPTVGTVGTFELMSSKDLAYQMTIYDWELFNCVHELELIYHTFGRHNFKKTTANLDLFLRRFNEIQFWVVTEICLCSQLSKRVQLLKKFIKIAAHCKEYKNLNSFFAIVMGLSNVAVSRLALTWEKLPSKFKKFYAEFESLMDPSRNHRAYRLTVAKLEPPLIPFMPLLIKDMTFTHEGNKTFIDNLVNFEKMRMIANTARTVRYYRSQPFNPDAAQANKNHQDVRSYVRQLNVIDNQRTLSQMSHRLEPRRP
Chain of Glucocorticoid receptor (Homo sapiens) (P04150 whole entry, looked up, the tested form may be a part): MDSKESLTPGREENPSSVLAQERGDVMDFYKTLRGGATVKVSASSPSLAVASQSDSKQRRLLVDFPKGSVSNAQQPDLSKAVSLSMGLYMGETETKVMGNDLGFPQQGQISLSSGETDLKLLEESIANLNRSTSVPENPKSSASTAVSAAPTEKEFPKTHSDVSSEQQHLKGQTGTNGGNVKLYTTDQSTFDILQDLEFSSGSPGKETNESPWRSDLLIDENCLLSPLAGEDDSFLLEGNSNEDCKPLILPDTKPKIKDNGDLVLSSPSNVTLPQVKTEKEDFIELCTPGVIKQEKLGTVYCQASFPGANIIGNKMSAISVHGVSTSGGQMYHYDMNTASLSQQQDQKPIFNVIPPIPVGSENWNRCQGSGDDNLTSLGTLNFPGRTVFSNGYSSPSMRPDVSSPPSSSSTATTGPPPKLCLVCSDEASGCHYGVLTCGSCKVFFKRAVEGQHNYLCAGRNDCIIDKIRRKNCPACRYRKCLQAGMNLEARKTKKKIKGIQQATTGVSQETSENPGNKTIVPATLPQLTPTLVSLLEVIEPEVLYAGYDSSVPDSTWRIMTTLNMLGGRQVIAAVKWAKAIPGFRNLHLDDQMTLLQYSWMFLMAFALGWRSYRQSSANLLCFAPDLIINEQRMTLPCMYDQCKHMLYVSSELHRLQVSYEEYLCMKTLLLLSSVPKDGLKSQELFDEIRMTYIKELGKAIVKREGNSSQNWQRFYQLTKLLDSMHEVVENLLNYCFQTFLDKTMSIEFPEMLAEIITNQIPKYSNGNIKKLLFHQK
Chain of DNA polymerase iota (Homo sapiens) (Q9UNA4 whole entry, looked up): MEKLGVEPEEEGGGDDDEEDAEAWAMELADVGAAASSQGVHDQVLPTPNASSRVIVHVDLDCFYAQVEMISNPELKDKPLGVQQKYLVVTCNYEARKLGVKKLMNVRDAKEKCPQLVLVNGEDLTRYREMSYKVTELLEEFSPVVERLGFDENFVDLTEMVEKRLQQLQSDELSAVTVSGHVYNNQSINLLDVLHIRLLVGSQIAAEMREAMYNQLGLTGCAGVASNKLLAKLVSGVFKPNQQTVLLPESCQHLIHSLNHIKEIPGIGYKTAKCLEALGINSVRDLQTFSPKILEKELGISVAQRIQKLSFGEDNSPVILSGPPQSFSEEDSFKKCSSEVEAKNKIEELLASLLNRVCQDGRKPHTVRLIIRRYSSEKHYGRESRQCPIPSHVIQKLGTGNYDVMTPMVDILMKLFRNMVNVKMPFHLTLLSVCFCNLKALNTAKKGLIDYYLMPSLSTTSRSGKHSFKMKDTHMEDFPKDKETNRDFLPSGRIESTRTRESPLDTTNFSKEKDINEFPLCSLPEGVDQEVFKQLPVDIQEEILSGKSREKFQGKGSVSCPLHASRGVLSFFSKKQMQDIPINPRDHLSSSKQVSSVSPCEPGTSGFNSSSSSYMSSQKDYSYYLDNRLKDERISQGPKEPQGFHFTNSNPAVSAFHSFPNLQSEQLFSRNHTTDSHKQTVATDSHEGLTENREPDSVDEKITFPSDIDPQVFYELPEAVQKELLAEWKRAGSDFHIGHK
Chain of 3',5'-cyclic-AMP phosphodiesterase 4B (Homo sapiens) (Q07343 whole entry, looked up): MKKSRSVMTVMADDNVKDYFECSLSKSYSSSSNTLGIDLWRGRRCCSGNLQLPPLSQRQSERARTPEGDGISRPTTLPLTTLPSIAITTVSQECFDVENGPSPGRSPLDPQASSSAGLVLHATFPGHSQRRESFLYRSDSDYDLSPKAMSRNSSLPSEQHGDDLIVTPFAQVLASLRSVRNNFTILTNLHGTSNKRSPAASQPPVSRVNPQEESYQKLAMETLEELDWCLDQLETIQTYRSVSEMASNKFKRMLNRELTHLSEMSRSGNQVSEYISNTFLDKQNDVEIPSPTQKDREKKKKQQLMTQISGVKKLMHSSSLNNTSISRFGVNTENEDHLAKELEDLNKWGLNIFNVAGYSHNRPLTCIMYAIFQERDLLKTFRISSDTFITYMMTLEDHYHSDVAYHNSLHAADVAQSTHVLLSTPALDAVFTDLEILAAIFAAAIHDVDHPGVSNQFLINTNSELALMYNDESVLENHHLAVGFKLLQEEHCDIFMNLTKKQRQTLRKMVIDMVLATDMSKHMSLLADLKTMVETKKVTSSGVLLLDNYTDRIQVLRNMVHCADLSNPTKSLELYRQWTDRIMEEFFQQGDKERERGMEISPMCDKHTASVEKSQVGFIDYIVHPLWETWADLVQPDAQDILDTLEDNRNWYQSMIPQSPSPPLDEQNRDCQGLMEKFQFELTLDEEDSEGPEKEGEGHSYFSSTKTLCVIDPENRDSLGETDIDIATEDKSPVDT

CC(=O)Nc1ccc(N=Cc2c(O)c(C(=O)Nc3ccccc3)cc3ccccc23)cc1
active: Potency [1] 16.3 µM
inactive: Potency [2] | Potency [3] | activation [4] -21% [at 17.1 µM, percent relative to cAMP agonist control] | Potency [5] | activity change, negative = inhibition [6] -16.4% [at 30.8 µM]

CC1CN(c2nc3ccccc3nc2C(C#N)C(=O)NCc2ccc3c(c2)OCO3)CC(C)O1 (stereo unspecified)
inactive: Potency [1] | Potency [2] | Potency [3] | Potency [4] | Potency [5] | Potency [6]

N=c1c(S(=O)(=O)c2ccc(Br)cc2)cc2c(=O)n3ccccc3nc2n1Cc1ccccc1
inactive: Potency [1] | Potency [3] | activation [4] -5.31% [at 17.1 µM, percent relative to cAMP agonist control] | Potency [5] | activity change, negative = inhibition [6] -6.58% [at 30.8 µM] | activation [7] 9.82% [at 30.8 µM]
active: Potency [2] 50.1 µM

COc1ccc2nc3ccccc3[n+]([O-])c2c1
inactive: Potency [2] | activation [4] 14% [at 17.1 µM, percent relative to cAMP agonist control] | Potency [5] | activity change, negative = inhibition [6] 32.7% [at 30.8 µM]
active: Potency [1] 18.3 µM | Potency [3] 79.4 µM

Cc1ccc(-c2cn3nc(-c4ccccc4)c(-c4ccccc4)nc3n2)cc1
inactive: Potency [2] | Potency [3] | Potency [4] | Potency [5] | Potency [6] | Potency [7]
active: Potency [1] 25.9 µM

Cc1ccc(N=C2NC(=O)/C(=C/C=C/c3ccco3)S2)cc1C
active: Potency [8] 21.2 µM | Potency [9] 47.4 µM | Potency [10] 47.4 µM | Potency [2] 12.6 µM
inactive: Potency [3] | activation [4] -4% [at 17.1 µM, percent relative to cAMP agonist control] | Potency [5] | activity change, negative = inhibition [6] 5.98% [at 30.8 µM] | activation [7] 25.8% [at 30.8 µM]

c1ccc(-c2cn3nc(-c4ccccc4)c(-c4ccccc4)nc3n2)cc1
inactive: Potency [1] | Potency [2] | Potency [3] | activation [4] 8.73% [at 17.1 µM, percent relative to cAMP agonist control] | Potency [5] | activity change, negative = inhibition [6] 14.3% [at 30.8 µM] | activation [7] 16.7% [at 30.8 µM]

NS(=O)(=O)c1ccc(N=Nc2c[nH]c(=O)c(O)c2)cc1
active: Potency [1] 18.3 µM | Potency [2] 42.6 µM | Potency [5] 84.9 µM
inactive: activity change, negative = inhibition [11] 8.24% | activity change, negative = inhibition [12] -22.1% | outcome [13] | Potency [14] > 46 µM | Potency [15] > 9.22 µM | activity change, negative = inhibition [16] -17.1% [at 11.4 µM] | Potency [17] | Potency [3] | Potency [4] | Potency [6] | Potency [7]

NC1=CC(=O)C(=O)c2cccnc21
inactive: Potency [3] | activation [4] 3.71% [at 17.1 µM, percent relative to cAMP agonist control] | Potency [5] | activity change, negative = inhibition [6] -7.69% [at 30.8 µM] | activation [7] 11.2% [at 30.8 µM]
active: Potency [9] 42.3 µM | Potency [2] 10 µM

Cc1ccc(C)c2nc3sc(C(=O)N4CCCc5ccccc54)c(N)c3cc12
inactive: Potency [2] | Potency [3] | Potency [4] | Potency [5] | Potency [6]
active: Potency [1] 20.6 µM

CC1=C(C#N)C(=O)OC(C)(C)C1
active: Potency [5] 0.601 µM
inactive: activity change, negative = inhibition [11] 8.14% [at 17.2 µM] | activity change, negative = inhibition [12] -4.86% [at 17.2 µM] | outcome [13] | Potency [14] > 20.6 µM | Potency [2] | Potency [3] | Potency [4] | Potency [6]

Cc1ccc(C(=O)NN2C(=O)/C(=C/c3cn(C)c4ccccc34)SC2=S)cc1
inactive: Potency [2] | Potency [3] | Potency [4] | Potency [5] | Potency [6]
active: Potency [1] 14.6 µM

Fc1ccc(N2N=C(c3cccs3)CC2c2ccccc2)cc1 (stereo unspecified)
active: Potency [18] 28.2 µM
inactive: Potency [2] | Potency [3] | Potency [4] | Potency [5] | Potency [6]

CCCCCCc1cc2cc(C(=O)NC)c(=N)oc2cc1O
inactive: activity change, negative = inhibition [11] -13% [at 17.2 µM] | outcome [13] | Potency [14] > 20.6 µM | Potency [2] | Potency [5] | Potency [6]
active: Potency [19] 3.98 µM | Potency [3] 89.1 µM | Potency [4] 100 µM

O=C(N/N=C/c1ccccc1Cl)c1[nH]c2ccc(Br)cc2c1-c1ccccc1
inactive: Potency [1] | Potency [2] | Potency [3] | Potency [5] | Potency [6]
active: Potency [4] 126 µM

Source: PubChem BioAssay (NCATS)
